# Source: ChEMBL document CHEMBL3988442, “University of Dundee, Small-Polar-MMV Screening Library” (2021)
# For some assays here: Measured potencies and affinities stand elsewhere.
# Legend:
# Parameters in all cases: scale not given: direction of the effect not stated beside the values
# [1] = molecular target: Protein translocase subunit SecA (Escherichia coli (strain K12)) (UniProt P10408); assay: Assay to Identify E. coli SecA ATPase Inhibitors; assay type: functional; settings: 30 µM
# [2] = molecular target: T1, Ubiquitin-activating enzyme e1, putative (Leishmania donovani (strain BPK282A1)) (UniProt E9BSI1); assay: Leishmania donovani Ubiquitin Activating Enzyme (LdE1); assay type: functional; settings: 30 µM
# T1 sequence (whole entry): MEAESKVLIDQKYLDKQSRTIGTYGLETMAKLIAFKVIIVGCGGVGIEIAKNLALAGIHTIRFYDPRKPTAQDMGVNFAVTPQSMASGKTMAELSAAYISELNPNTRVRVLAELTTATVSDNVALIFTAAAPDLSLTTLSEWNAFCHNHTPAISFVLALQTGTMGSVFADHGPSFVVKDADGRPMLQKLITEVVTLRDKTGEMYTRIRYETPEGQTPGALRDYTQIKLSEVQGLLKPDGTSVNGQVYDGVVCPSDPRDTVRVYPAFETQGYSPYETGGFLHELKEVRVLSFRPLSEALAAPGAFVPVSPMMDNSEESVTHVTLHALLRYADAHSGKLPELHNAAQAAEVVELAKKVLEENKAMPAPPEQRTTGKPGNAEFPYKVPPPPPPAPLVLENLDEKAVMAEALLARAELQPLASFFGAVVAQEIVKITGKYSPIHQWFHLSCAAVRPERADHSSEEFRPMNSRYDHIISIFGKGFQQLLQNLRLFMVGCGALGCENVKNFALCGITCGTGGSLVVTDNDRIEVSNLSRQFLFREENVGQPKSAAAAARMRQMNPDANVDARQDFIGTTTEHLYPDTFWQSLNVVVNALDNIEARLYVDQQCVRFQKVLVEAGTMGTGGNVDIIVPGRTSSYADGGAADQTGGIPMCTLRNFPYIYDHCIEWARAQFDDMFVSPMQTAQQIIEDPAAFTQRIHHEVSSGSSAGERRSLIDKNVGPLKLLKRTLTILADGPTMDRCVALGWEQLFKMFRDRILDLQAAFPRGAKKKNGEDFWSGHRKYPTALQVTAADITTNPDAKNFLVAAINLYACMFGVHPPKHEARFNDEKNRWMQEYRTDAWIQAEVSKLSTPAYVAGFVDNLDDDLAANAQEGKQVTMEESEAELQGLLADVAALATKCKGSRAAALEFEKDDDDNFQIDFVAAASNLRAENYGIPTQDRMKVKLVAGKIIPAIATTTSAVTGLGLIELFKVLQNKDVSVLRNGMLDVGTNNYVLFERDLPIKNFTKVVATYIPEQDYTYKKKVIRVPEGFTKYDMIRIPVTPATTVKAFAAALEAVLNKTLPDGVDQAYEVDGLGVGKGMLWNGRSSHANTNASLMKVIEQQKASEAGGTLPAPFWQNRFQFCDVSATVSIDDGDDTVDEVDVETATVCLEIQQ
# [3] = molecular target: AMP-activated protein kinase, AMPK (Homo sapiens) (UniProt P54646+O43741+P54619+Q9UGJ0+Q9Y478+Q13131+Q9UGI9); assay: AMP-dependent Kinase enzyme assay. An in vitro enzyme assay that detects ADP turnover that is directly proportional to AMPK activity. This uses naive AMPK that is activated during the assay with MK-8722; assay type: functional; settings: 30 µM
# [4] = molecular target: Sialic acid-binding Ig-like lectin 9 (Homo sapiens) (UniProt Q9Y336); assay: Hs-Siglec9 ALPHAscreen SOP 20170721; settings: 10 µM
# Trypanosoma cruzi = assay: Trypanosoma cruzi phosphomannomutase and mannose-1-phosphate guanylyltransferase assay; assay type: functional; settings: 10 µM
# [5] = molecular target: T2, Arginase-2, mitochondrial (Homo sapiens) (UniProt P78540); assay: in vitro enzyme assay to detect the production of urea directly proportional to the activity of Arginase II; assay type: functional; settings: 33.3 µM; note: in the data most compounds retested in dose-response had high values
# T2 sequence (whole entry): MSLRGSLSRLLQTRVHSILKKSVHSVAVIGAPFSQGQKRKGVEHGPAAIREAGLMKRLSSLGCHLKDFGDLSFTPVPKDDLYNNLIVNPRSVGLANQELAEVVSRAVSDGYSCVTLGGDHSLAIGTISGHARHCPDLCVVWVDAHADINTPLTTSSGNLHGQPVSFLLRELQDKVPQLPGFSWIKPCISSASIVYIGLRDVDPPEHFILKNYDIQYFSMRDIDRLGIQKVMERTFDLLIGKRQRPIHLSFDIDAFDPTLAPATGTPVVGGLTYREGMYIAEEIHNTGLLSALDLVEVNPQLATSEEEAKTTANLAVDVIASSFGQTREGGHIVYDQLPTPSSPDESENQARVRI
# [6] = molecular target: T3, Proteasome subunit beta (Trypanosoma cruzi) (UniProt O96673); assay: Trypanosoma cruzi proteasome chymotrypsin-like activity (TcProtChymo) assay.; note: in the data most compounds retested in dose-response had high values; assay type: functional; settings: 9.37 µM
# T3 sequence (whole entry): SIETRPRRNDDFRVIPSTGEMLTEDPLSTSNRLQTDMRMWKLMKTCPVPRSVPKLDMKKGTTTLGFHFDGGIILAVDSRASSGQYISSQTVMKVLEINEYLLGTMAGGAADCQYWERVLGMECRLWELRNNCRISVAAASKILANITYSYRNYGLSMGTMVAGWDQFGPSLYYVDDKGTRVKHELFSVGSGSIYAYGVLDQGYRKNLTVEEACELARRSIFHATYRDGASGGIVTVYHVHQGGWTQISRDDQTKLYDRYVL
# Homo sapiens = organism: Homo sapiens; assay: To identify inhibition of the IFN signalling (Jak-Stat) pathway via expression of an eGFP reporter gene under the control of an IFN-stimulated response element (ISRE) containing MxA promoter.; assay type: functional; settings: 30 µM
# [7] = molecular target: T4, Tyrosyl-tRNA synthetase, putative (Trypanosoma cruzi (strain CL Brener)) (UniProt Q4DSP6); assay: Trypanosoma cruzi tyrosyl tRNA synthetase (TcYRS) _High Tyrosine SOP; assay type: functional; settings: 30 µM; note: in the data most compounds retested in dose-response had high values
# T4 sequence (whole entry): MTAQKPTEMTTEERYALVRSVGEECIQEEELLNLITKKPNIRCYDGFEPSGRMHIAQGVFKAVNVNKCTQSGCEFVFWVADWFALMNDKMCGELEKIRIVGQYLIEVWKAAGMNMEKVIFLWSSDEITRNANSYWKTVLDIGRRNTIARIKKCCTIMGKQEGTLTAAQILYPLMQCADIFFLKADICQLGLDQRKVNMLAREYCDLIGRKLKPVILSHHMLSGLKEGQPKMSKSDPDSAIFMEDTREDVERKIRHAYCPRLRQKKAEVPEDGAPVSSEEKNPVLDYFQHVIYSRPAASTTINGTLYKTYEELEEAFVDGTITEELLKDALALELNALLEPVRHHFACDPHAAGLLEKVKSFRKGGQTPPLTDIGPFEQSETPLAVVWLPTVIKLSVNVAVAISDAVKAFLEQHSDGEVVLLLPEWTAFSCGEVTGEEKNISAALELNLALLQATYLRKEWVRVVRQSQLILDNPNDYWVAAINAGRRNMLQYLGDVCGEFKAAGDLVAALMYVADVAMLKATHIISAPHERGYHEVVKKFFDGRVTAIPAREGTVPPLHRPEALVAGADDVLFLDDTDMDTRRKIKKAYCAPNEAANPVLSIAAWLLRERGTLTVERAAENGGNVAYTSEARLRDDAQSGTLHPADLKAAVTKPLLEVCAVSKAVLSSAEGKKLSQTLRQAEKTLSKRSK
# [8] = molecular target: T4, Tyrosyl-tRNA synthetase, putative (Trypanosoma cruzi (strain CL Brener)); assay: Trypanosoma cruzi tyrosyl tRNA synthetase (TcYRS) SOP; assay type: functional; settings: 30 µM
# [9] = molecular target: Chromo domain-containing protein 1 (Saccharomyces cerevisiae (strain ATCC 204508 / S288c) (Baker's yeast)) (UniProt P32657); assay: ScCHD-1 Enzyme Inhibition Assay; assay type: functional; settings: 30 µM; note: in the data most compounds retested in dose-response had high values
# Chain of Chromo domain-containing protein 1 (Saccharomyces cerevisiae (strain ATCC 204508 / S288c) (Baker's yeast)) (P32657 whole entry, the tested form may be a part): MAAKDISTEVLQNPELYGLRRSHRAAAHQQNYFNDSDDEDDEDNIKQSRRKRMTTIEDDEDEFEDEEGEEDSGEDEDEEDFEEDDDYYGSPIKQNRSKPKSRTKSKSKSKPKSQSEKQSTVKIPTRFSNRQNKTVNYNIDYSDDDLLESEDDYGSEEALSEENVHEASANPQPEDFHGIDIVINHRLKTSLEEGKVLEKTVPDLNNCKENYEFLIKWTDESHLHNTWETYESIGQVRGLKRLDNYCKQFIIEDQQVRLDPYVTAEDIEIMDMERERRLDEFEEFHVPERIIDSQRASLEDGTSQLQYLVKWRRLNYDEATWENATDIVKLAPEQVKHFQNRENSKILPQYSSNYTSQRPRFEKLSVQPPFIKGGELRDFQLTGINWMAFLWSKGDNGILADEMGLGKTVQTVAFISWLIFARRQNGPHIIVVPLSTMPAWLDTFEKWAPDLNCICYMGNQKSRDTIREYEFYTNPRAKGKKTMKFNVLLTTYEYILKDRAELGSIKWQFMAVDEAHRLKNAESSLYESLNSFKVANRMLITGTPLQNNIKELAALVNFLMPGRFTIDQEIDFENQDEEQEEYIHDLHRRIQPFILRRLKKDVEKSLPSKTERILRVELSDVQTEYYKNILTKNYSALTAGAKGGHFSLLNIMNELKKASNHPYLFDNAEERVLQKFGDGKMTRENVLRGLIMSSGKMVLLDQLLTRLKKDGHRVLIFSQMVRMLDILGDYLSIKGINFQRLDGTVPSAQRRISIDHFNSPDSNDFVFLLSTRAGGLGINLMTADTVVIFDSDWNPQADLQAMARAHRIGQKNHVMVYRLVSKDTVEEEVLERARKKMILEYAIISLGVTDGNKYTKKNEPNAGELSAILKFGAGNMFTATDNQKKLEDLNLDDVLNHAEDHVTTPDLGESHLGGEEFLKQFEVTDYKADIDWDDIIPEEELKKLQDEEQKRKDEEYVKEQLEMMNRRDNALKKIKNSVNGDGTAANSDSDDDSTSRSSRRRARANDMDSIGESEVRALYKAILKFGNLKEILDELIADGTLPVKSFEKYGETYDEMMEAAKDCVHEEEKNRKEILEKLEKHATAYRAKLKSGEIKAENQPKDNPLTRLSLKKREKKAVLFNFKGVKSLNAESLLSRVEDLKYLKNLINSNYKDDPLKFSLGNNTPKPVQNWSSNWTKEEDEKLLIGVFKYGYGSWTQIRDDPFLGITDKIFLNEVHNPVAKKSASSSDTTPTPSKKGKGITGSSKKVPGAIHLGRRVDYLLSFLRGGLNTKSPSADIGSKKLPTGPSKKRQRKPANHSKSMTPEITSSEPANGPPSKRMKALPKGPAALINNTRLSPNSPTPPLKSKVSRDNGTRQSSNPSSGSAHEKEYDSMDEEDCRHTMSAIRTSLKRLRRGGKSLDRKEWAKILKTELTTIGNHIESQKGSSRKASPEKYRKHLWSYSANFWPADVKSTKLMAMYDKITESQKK
# Chain of Protein translocase subunit SecA (Escherichia coli (strain K12)) (P10408 whole entry): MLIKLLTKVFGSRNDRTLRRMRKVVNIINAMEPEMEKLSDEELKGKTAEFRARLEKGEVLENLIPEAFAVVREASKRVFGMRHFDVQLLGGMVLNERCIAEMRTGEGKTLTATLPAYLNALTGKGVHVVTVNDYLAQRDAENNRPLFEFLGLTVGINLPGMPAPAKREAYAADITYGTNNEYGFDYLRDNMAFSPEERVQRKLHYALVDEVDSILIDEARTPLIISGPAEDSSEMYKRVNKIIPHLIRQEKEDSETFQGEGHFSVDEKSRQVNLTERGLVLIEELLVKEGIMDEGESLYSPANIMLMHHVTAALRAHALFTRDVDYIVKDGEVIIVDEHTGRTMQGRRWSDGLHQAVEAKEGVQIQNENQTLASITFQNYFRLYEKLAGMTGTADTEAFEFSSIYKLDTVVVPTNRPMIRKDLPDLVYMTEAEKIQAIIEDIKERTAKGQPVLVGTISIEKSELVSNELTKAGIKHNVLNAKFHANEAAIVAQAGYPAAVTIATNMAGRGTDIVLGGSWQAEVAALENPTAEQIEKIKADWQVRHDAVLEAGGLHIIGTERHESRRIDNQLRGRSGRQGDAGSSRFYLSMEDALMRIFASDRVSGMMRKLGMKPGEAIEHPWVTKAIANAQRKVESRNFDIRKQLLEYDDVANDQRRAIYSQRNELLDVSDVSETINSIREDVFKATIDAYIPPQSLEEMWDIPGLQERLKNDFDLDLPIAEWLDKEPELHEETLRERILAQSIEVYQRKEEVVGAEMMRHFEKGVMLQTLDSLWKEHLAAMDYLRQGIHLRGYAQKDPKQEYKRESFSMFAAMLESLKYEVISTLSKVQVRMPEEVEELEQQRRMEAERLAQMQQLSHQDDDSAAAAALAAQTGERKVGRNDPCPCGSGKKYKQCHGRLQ
# Chain of Sialic acid-binding Ig-like lectin 9 (Homo sapiens) (Q9Y336 whole entry): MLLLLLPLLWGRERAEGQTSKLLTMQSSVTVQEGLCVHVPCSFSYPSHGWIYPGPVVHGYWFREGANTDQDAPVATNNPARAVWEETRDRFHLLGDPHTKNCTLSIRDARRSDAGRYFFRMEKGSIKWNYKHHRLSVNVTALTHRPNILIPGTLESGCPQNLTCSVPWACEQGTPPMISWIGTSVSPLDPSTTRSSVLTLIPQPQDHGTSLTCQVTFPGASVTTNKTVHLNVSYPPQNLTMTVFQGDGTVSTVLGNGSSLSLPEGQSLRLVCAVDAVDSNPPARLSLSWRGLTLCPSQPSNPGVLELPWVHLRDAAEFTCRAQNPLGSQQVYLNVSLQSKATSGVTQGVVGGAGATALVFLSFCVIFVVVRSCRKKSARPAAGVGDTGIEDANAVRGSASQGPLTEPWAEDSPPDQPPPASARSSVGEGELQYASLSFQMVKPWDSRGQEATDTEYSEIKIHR
SMILES,Percent Effect [1],Percent Effect [2],Percent Effect [3],Percent Effect [4],Percent Effect (Trypanosoma cruzi),Percent Effect [5],Percent Effect [6],Percent Effect (Homo sapiens),Percent Effect [7],Percent Effect [8],Percent Effect [9]
O=C(c1ccco1)N1CC[C@H]2[C@H]1CCN2CC1CCOCC1,-5.53%,0%,11.2%,-3.38%,-3.74%,1.17%,-2.56%,6.93%,6.38%,3.85%,-1.01%
Cc1nc(COC[C@@H]2CC[C@H]3[C@H](CCN3c3ncccn3)O2)cs1,-0.526%,0%,-0.411%,3.43%,-0.394%,4.89%,15.2%,8.36%,4.25%,1.28%,2.8%
CCc1csc(C2CCCN(C(=O)c3ccc(OC)nn3)C2)n1 (stereo not given),-6.61%,7.79%,-35.3%,12.8%,0.187%,-0.356%,4.73%,14.5%,7.77%,14.6%,-7.71%
O=C(c1ccc2c(c1)CCCC2)N1CCOCC1c1ncon1 (stereo not given),-2.2%,5.41%,-9.67%,7.55%,2.17%,-5.61%,9.37%,5.93%,3.45%,13.6%,-8.29%
Cc1cn(-c2ccccc2)nc1NS(=O)(=O)c1cc(C(=O)O)cs1,-9.57%,-5.48%,-4.37%,14.1%,-2.15%,-0.455%,11.9%,6.83%,-8.6%,-12.5%,-5.44%
CNC(=O)CC1CC2(CCN(Cc3nccs3)CC2)c2ccccc21 (stereo not given),-3.09%,16.2%,-8.78%,1.43%,3.52%,3.75%,11.8%,-4.56%,7.92%,8.54%,-7.65%
COc1ccccc1C(=O)NC(CC(=O)O)c1cccs1 (stereo not given),-3.27%,13.9%,0.385%,5.67%,-1.33%,2.8%,20.2%,-5.53%,5.21%,12.7%,-19.2%
CC(C)C1CN(c2ncc(F)cn2)CCC(=O)N1Cc1ccc(F)cc1 (stereo not given),-2.05%,12.5%,-4.48%,14.3%,6.51%,8.83%,13.3%,-7.42%,9.47%,15.4%,-4.54%
Cc1nnc(CN2CCN(CC(O)c3cccc(F)c3)CC2)n1C (stereo not given),-3.94%,15.6%,-3.28%,3.58%,2.64%,0.632%,8.33%,14%,3.81%,11.8%,-20.7%
CC(C)(C)c1ncc(C(=O)NCCS(N)(=O)=O)s1,-6.98%,2.63%,-2.41%,7.37%,0.654%,-2.88%,-6.01%,-5.3%,6.4%,11.1%,2.8%
